In PubChem BioAssay AID1347416 (National Center for Advancing Translational Sciences (NCATS), 2020):
In all, about 4,100 compounds went through this assay and about 1,600 (39%) were called active. Inconclusive results (about 25%) are left out. Calls follow the shape of the dose curve; as a rule, active = well fitted inhibition curve with a large enough effect; inconclusive = small, poorly fitted or top-dose-only effect; inactive = no such curve, though single readings can be large or run the other way. Some of the results follow.

Test: qHTS Validation assay for Inhibitors of Plasmodium falciparum Dd2 growth in vitro; also: nearly all actives have a fitted effect of over 70% in size
Details: P. falciparum Dd2 in RBCs, SYBR Green growth, 72 h; series mostly up to 28.7 µM; activity change, negative = inhibition: at the top concentration
In short: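 P. falciparum Dd2-infected red blood cells (2.5% hematocrit, 0.3% parasitemia) grown 72 h at 37 °C under 5% O2 with compounds in a titration, 29 uM to 0.5 nM final. Growth read as SYBR Green-1 fluorescence after ~16 h lysis; artesunate 300 nM as positive control.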
% is scaled to controls: 0 for no effect and ±100 for the full control effect; potency is read from the fitted curve at half-maximal effect.

Row | Compound | activity change, negative = inhibition | Potency
1 | CC(=O)Nc1ccc(S(=O)(=O)N2CCC(n3c(C)nc4cccnc43)CC2)cc1 | 23.5% (inactive) | –
2 | COc1ccccc1N1CCN(C(=O)c2ccc3c(c2)N(Cc2cc(C)ccc2C)C(=O)c2ccccc2S3(=O)=O)CC1 | – | 9.44 µM (active)
3 | O=C(c1cccc(Cl)c1)N1CCC(c2nn(Cc3ccccc3)c(=O)[nH]2)CC1 | 20.2% (inactive) | –
4 | OCc1cccc(-c2ccc3ncc(Nc4ccc(OCCN5CCCC5)cc4)n3n2)c1 | – | 3.44 µM (active)
5 | N#Cc1ccc(CN2CCc3n[nH]c(=O)n3CC2)cc1 | 18% (inactive) | –
6 | Cc1nn(C)c2nc(-c3ccccn3)nc(N3CCC4(CC3)COC(=O)O4)c12 | 32.9% (inactive) | –
7 | Cc1cc(C)cc(Nc2cc(C)nc3nc(C)nn23)c1 | – | 5.31 µM (active)
8 | CN(C)c1ncc([N+](=O)[O-])cc1C(F)(F)F | 19.7% (inactive) | –
9 | CC1Oc2ccc(NC(=O)c3ccc(Cl)c(Cl)c3)cc2CN(Cc2ccccc2F)C1=O (configuration not stated) | -1.4% (inactive) | –
10 | CSc1cccc(NC(=O)Cn2c(-c3ccc(F)cc3)nc(C)c(CCO)c2=O)c1 | – | 13.3 µM (active)
11 | COc1ccc(NC(=O)c2c(C)oc3ccc(O)c(CN4CCCCCC4)c23)cc1Cl | – | 1.88 µM (active)
12 | O=C(Nc1ccccc1O)c1ccc(NC(=O)C2CC2)cc1 | – | 4.73 µM (active)
13 | COc1cccc(CN2CCCN(Cc3ccncc3)C(c3ccccc3)CC(=O)NCC2)c1 (configuration not stated) | – | 7.5 µM (active)
14 | COc1ccc(C2=C(Nc3ccccc3)c3ccccc3C2=O)cc1 | – | 9.44 µM (active)
15 | O=C1CC(c2ccccc2)N(Cc2ccncc2)CCCN(C(=O)Nc2ccccc2F)CCN1 (configuration not stated) | – | 1.68 µM (active)
16 | COc1cccc(CNC(=O)Cn2c(SCC(=O)Nc3ccc(F)cc3)nc3ccccc32)c1 | -22.5% (inactive) | –
17 | COc1cc(C(=O)Nc2ccc3nc(N4CCN(C)CC4)cc(C)c3c2)cc(OC)c1OC | – | 3.35 µM (active)
18 | COC[C@@H]1CN(Cc2ccc(OC)c(C)c2)C[C@H]1C(=O)N(C)C | 5.52% (inactive) | –
19 | COc1ccccc1-c1ccc(CN2CCCC(c3nc4ccc(F)cc4c(=O)[nH]3)C2)cc1 (configuration not stated) | – | 8.41 µM (active)
20 | CC(=O)N1Cc2ccccc2CC2(CCN(CC3CCOCC3)C2)C1 (configuration not stated) | 12.6% (inactive) | –
21 | COCc1ccc2c(c1)c(OC(C)(C)C(=O)NCC1CCOCC1)nn2Cc1cccnc1 | 22.6% (inactive) | –
22 | Cc1cc(N2CCN(C3CCCCC3)CC2)nc2cccc(O)c12 | – | 5.31 µM (active)
23 | Cc1cc(C)cc(NC(=O)NCc2c(-n3cccc3)sc3c2CCCC3)c1 | 36.2% (inactive) | –
24 | Cc1ccsc1CN1CCCN(S(=O)(=O)c2ccccc2)CCC(=O)NCC1 | -23.3% (inactive) | –

Row | Compound | activity change, negative = inhibition | Potency
25 | CO[C@H]1C(=O)N(C2CCN(S(=O)(=O)c3cccnc3)CC2)[C@H]1c1ccncc1 | -3.7% (inactive) | –
26 | COc1ccc(S(=O)(=O)N2CCN(C(=O)c3cc(-c4ccccc4OC)n[nH]3)CC2)cc1 | 12.6% (inactive) | –
27 | COCCCNC(=O)C(NC(=O)c1ccc(OC)cc1)C1CCN(C(=O)c2cccc(OC)c2)CC1 (configuration not stated) | 0.813% (inactive) | –
28 | NCCn1cc(C(=O)N2CCCC(c3[nH]ncc3Cc3ccccc3)C2)nn1 (configuration not stated) | 35.2% (inactive) | –
29 | O=C(N/N=C/c1ccc(OCc2ccccc2)cc1)c1ccco1 | – | 13.3 µM (active)
30 | COc1ccccc1N1CCN(C(=O)CNS(=O)(=O)c2ccc(Br)s2)CC1 | 40.1% (inactive) | –
31 | CCOC(=O)c1[nH]c(C)c(CCC(=O)N2CCN(c3cccc(C)c3C)CC2)c1C | – | 1.33 µM (active)
32 | COc1ccc(C(C(=O)Nc2ccc(C(C)C)cc2)N(Cc2ccco2)C(=O)CC2NC(=O)NC2=O)cc1 (configuration not stated) | – | 6.68 µM (active)
33 | CC(CCc1ccccc1)NCC(O)c1cccc([N+](=O)[O-])c1 (configuration not stated) | – | 0.473 µM (active)
34 | CN1C(=O)c2cncnc2OCC1CNC(=O)Cc1cccs1 (configuration not stated) | 1.04% [at 43.1 µM] (inactive) | –
35 | CC(C)[N+](C)(C)CC(O)COc1cccc2ccccc12 (configuration not stated) | 32.3% (inactive) | –
36 | Cc1ccc(CN(C)C(=O)c2cc(COc3ccc(F)cc3Cl)on2)o1 | 20.9% (inactive) | –
37 | O[C@H]1[C@H](NCc2ccc(-c3ccccc3)cc2)[C@H]2CO[C@H](O2)[C@@H]1Oc1ccccc1 | -7.84% [at 43.1 µM] (inactive) | –
38 | O=C(c1nnc(COc2ccc(OC(F)(F)F)cc2)n1-c1ccccc1)N1CCC[C@@H]1C(c1ccccc1)c1ccccc1 | – | 8.41 µM (active)
39 | Cc1ccc(OCC(=O)Nc2ccccc2C(=O)OCc2cc(=O)n3ccsc3n2)cc1 | 36.1% (inactive) | –
40 | CC(C)c1nc2c(c(-c3ccc(O)cc3)n1)CN(Cc1cccc(F)c1)CC2 | – | 9.44 µM (active)
41 | O=C(NC1CCN(c2cnn(CC3CC3)c(=O)c2)CC1)c1ccc2c(c1)OCO2 | 1.48% (inactive) | –
42 | CC(C)CN1C(=O)c2ccccc2C(C(=O)Nc2nccs2)C12CCCC2 (configuration not stated) | – | 8.41 µM (active)
43 | COc1ccc2cc1Nc1ccc(cc1)C[C@H](NCc1cccc(C(=O)O)c1)C(=O)N(C)[C@H](C(=O)Nc1ccccc1OCc1ccccc1)C2 | – | 4.73 µM (active)
44 | O=c1[nH]c(N2CCOCC2)nc2c1CCN(Cc1cc(Br)ccc1F)CC2 | – | 5.31 µM (active)
45 | O=C(CCC1CCCN(Cc2cccn2-c2cccnc2)C1)Nc1ccccc1F (configuration not stated) | – | 6.68 µM (active)
46 | CSCc1noc(Cc2c(C)nn(-c3ccccc3)c2C)n1 | 35% (inactive) | –
47 | Cc1cc(C(F)(F)F)nn1CC(=O)NCCc1ncc(C)n1CC1CC1 | – | 10.6 µM (active)
